# Calls of active or inactive are those of the source. How the calls were made is not given here.
# Target: Pantothenate synthetase (Mycobacterium tuberculosis (strain ATCC 25618 / H37Rv)) (UniProt P9WIL5)
# Experiment: Coupled enzyme confirmation of inhibitors against recombinant Mtb PanC (AID 375);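 further: 0% = full reaction with vehicle and 100% = no enzyme background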
# Conditions: coupled enzyme assay; at 10 µM, hits give high values
# Chain of Pantothenate synthetase (Mycobacterium tuberculosis (strain ATCC 25618 / H37Rv)) (P9WIL5 whole entry, looked up): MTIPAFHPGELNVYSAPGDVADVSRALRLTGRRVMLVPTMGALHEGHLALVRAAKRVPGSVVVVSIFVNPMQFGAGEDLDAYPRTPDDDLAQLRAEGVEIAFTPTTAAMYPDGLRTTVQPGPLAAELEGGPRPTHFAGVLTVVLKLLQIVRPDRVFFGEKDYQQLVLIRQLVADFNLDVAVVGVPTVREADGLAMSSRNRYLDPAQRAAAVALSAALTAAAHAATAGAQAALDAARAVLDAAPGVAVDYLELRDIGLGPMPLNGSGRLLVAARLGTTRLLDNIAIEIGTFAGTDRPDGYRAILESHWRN
row,Compound,inhibition
1,Cc1ccc(C)c(SCC(=O)Nc2nnc(-c3ccccc3)o2)c1,10% (inactive)
2,O=C(c1cc(-c2ccco2)nn1-c1cccc(Cl)c1)N1CCCCC1,8% (inactive)
3,COc1ccc(C(C)=O)c(OC(=O)c2ccc(OC)c(OC)c2)c1,0% (inactive)
4,Cc1c[nH]c2cccc(OCC(O)CNC(C)(C)C)c12 (centres undefined),0% (inactive)
5,COc1nc(OC)nc(N2CCC(C(=O)NCc3cccs3)CC2)n1,0% (inactive)
6,COc1cc(-c2nnc(SCC(=O)c3cc(C)n(CC4CCCO4)c3C)o2)cc(OC)c1OC (centres undefined),0% (inactive)
7,Cc1nc(NC(=O)C2CC3CCCC(C2)C3=O)sc1C (centres undefined),0% (inactive)
8,CCC1(CC)C(=O)C(C)(C)C(=O)OC1c1cccs1 (centres undefined),0% (inactive)
9,COc1ccc(-n2c(=O)cc(N3CCN(Cc4ccccc4)CC3)[nH]c2=O)cc1,0% (inactive)
10,CN(C)c1cccc(NC(=O)CCc2ccccc2)c1,0% (inactive)
11,CC1CCCC(C)N1CCNC(=O)C1CCN(S(=O)(=O)N2CCCCC2)CC1 (centres undefined),3% (inactive)
12,O=C(c1ccc(-c2cccc(C(F)(F)F)c2)o1)N1CCOCC1,0% (inactive)
13,COc1ccc(N2CCN(C(=O)CSc3nnc4n3C(C)(C)Cc3ccccc3-4)CC2)cc1,0% (inactive)
14,CCOc1ccc(C2CC(c3ccccc3C)n3nc(N)nc3N2)cc1 (centres undefined),0% (inactive)
15,O=C(CCCn1c(=O)c2sccc2n(CC(=O)NCc2ccco2)c1=O)NCc1ccco1,0% (inactive)
16,O=c1cc(C(F)F)oc2c1ccc1ccccc12,0% (inactive)
17,CCSc1nc2ccccc2n1CCC(=O)O,0% (inactive)
18,COC(=O)C(O)(CC(=O)c1ccc(OC)cc1)C(F)(F)F (centres undefined),0% (inactive)
19,CCn1c(C(=O)N2CCC(C(=O)NCc3ccc4c(c3)OCO4)CC2)cc2sccc21,0% (inactive)
20,COc1ccc(C(=O)N2CCN(S(=O)(=O)c3cc(Cl)ccc3OC)CC2)cc1,5% (inactive)
21,Cc1ccc(C)c(N(CC(=O)NCc2ccco2)C(=O)CCC(=O)Nc2ccccn2)c1,0% (inactive)
22,O=C(COC(=O)CCOc1ccccc1)Nc1ccc(Cl)cn1,0% (inactive)
23,O=S(=O)(c1ccc(F)c(Cl)c1)N1CCCC1,0% (inactive)
24,CN(CCc1ccccn1)C(=O)CCNC(=O)Cn1cnc2ccccc2c1=O,1% (inactive)
